For 40 sequences, PBM binding z-score results are on record in the supplement of paper PMC6555819.

The subject of the first experiment is THRa homodimer (NR concentration 90 nM). Kind of experiment: PBM binding z-score (relative to random genomic background probes); higher = stronger binding; sequences stand for … in GC…GCGATTGACAGCGTAGAATGAAGG
In outline: (§1)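 Regression normalization was applied to scanned fluorescence from custom Agilent 4×180K protein-binding microarrays. Before scanning, arrays were incubated 1 h with ligand-free nuclear receptor dimers, and binding was detected with antibodies against each partner (one per run). Binding z-scores use the random background probes as reference.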
Sequence TCTATTAGTTGATTAGGGCATCCGAAACAGCGGA registered a PBM binding z-score of 0.317.

On to ACTATTTGTTGACTTAGGGCAACCGATACGACGC, for which the PBM binding z-score amounted to 0.816.

For the sequence ACTAGCAGGCCAAGGGTCACTTAAGATTAGTCCG, the PBM binding z-score was 0.297.

In turn, GATACAGGGTCAAGGCCAGACTACGCGTATTGAT yielded a PBM binding z-score of 1.55.

Sequence TCAATGAGGTTAAAGATCAGGGAACGTGGCGTCG returned a PBM binding z-score of 0.288.

On to GATACAGGGTCAACGCCAGAGTACGCGTATTGAT, for which the PBM binding z-score amounted to 1.

In the case of CGTCCAAGTTCAGCAGGTCAGTGAAAGCGACGTG, the PBM binding z-score is 0.713.

As for TGAATGAGGTTATAAGATCAGGGAACGTTGCAAA, the PBM binding z-score is -0.0262.

With ACTATTAGTTGACTTAGGGAAACCGATACGACGC, the PBM binding z-score was 0.155.

In turn, AGTACAGGGTCACTAGGCCAGAGTAGGTACGAAT registered a PBM binding z-score of 1.04.

GGGACGAGGGCAAGTTGATAGCAGAGTTTGATGG registered a PBM binding z-score of 0.723.

In turn, TGAATGAGGTTAAAGATCAGGGCACGTGGCGTCG displayed a PBM binding z-score of 1.32.

For ACTCGGAGGACAAAGGGCAGAGCTACGCCAGTGA, the PBM binding z-score was -0.631.

For TCATATAGGTAATACAGGTGAAGGTCGGCATCTA, the PBM binding z-score came out at 0.829.

Take TATAGCAGGCCAGAGGGTCACTCAAGAGGTACGG: the PBM binding z-score is -0.288.

As to TCTATTAGATGAAGGGCAACCGACGAGTCCGTTT, the PBM binding z-score was -0.334.

In the case of CCTACTGGGCCTCGAAAGGTCATTGATTCAGTGA, the PBM binding z-score worked out at 0.721.

Regarding TCTAGTAGATCAATAGAGGTTAAGAAAGTGCGCT, the PBM binding z-score was -0.79.

With AGTCAAAGTTCACTAAGTAACGTAAGATTCAGCT, the PBM binding z-score was -0.0534.

Regarding AGAACTAGGGCAATGAGTTGATAGCACGGGTGGC, the PBM binding z-score is -0.177.

Turning to TCAAGCAGGCCAGAGGGTCACTCAAGAGGTACGG, the PBM binding z-score was -0.21.

TCTATTAGTCGAAGGGCAACCGACGAGTCCGTTT: the PBM binding z-score was -0.0492.

CGTCAAAGTACAACTAAGGTAACGTAAAGCACGC returned a PBM binding z-score of 1.62.

In turn, GCTCGGAGGACAAGGTCAGAGATTTGTCCGTAGA gave a PBM binding z-score of 1.51.

For the sequence ATCTCTAGGAAACAAGTTCAGTGAAAGAGAGGAC, the PBM binding z-score came to 0.164.

With CCGACTGGGGCAGAACGGTTACCATACCATCCGG, the PBM binding z-score was -0.791.

GCTCGGAGGACAAGGTCAGAGCATTGTCCGTAGA registered a PBM binding z-score of 1.51.

GCAACGAGGGCAAGTTGATAGCAGAGTTTGATGG: the PBM binding z-score amounted to 0.152.

TCTATTAGTTGATTAGGCCAACCGAAACAGCGGA: the PBM binding z-score amounted to 0.713.

As for TCATATAGGTAGACAGGTGAAAGTCCGTAAGTTA, the PBM binding z-score came out at 0.486.

Consider TCTCGGAGGACACGAAGGTCAGAACTTTCCAGAG, for which the PBM binding z-score was 1.15.

Turning to TCCGACAGGTGAAGGTAACTCAGGTACGCAGTCG, the PBM binding z-score is -0.0593.

On to GCTTGTAGATCATGGTTAAGAAAGACTAAGCTAA, for which the PBM binding z-score was -0.737.

CCGACTGGGGCAGGGTTACCATAACGCACAGCCA: the PBM binding z-score was -0.0778.

For the sequence GCTTGTAGATCAAGGGTAAGAAAGACTAAGCTAA, the PBM binding z-score was -0.974.

The sequence TTACCAAGGTGAGCTGAGGTCGTTGAACCAACTC came in with a PBM binding z-score of 2.02.

As to CTACCAAGGTGAACAAGGGCGTTGATTACTATTC, the PBM binding z-score stood at 0.707.

The sequence TATAGTTGGTCAAAGGTCACACACTCGAAATGCG displayed a PBM binding z-score of 1.79.

Regarding CAAACTAGGTTAAAGGTCAAAGTCGAGCCAACCA, the PBM binding z-score came out at 0.829.

For the sequence AGAACGAGGGCACGCTGAGTTCATAGCAGAGTAG, the PBM binding z-score was determined as 0.849.

A further experiment relates to VDR homodimer (NR concentration 270 nM). The experiment is described as above. In outline: as §1
The sequence TCTATTAGTTGATTAGGGCATCCGAAACAGCGGA had a PBM binding z-score of 0.435.

In turn, ACTATTTGTTGACTTAGGGCAACCGATACGACGC returned a PBM binding z-score of 0.486.

In the case of ACTAGCAGGCCAAGGGTCACTTAAGATTAGTCCG, the PBM binding z-score stood at 0.981.

GATACAGGGTCAAGGCCAGACTACGCGTATTGAT: the PBM binding z-score came out at 2.1.

Take TCAATGAGGTTAAAGATCAGGGAACGTGGCGTCG: the PBM binding z-score was 0.855.

In the case of GATACAGGGTCAACGCCAGAGTACGCGTATTGAT, the PBM binding z-score amounted to 2.52.

In the case of CGTCCAAGTTCAGCAGGTCAGTGAAAGCGACGTG, the PBM binding z-score was 3.65.

Regarding TGAATGAGGTTATAAGATCAGGGAACGTTGCAAA, the PBM binding z-score turned out to be 0.362.

In the case of ACTATTAGTTGACTTAGGGAAACCGATACGACGC, the PBM binding z-score was 0.262.

In the case of AGTACAGGGTCACTAGGCCAGAGTAGGTACGAAT, the PBM binding z-score amounted to 2.39.

In turn, GGGACGAGGGCAAGTTGATAGCAGAGTTTGATGG returned a PBM binding z-score of 2.05.

Take TGAATGAGGTTAAAGATCAGGGCACGTGGCGTCG: the PBM binding z-score is 1.03.

For the sequence ACTCGGAGGACAAAGGGCAGAGCTACGCCAGTGA, the PBM binding z-score was -0.288.

TCATATAGGTAATACAGGTGAAGGTCGGCATCTA returned a PBM binding z-score of 0.817.

As to TATAGCAGGCCAGAGGGTCACTCAAGAGGTACGG, the PBM binding z-score worked out at 0.651.

TCTATTAGATGAAGGGCAACCGACGAGTCCGTTT registered a PBM binding z-score of 0.972.

In turn, CCTACTGGGCCTCGAAAGGTCATTGATTCAGTGA returned a PBM binding z-score of 1.43.

Sequence TCTAGTAGATCAATAGAGGTTAAGAAAGTGCGCT yielded a PBM binding z-score of 0.312.

The sequence AGTCAAAGTTCACTAAGTAACGTAAGATTCAGCT had a PBM binding z-score of 3.4.

AGAACTAGGGCAATGAGTTGATAGCACGGGTGGC had a PBM binding z-score of 1.02.

Sequence TCAAGCAGGCCAGAGGGTCACTCAAGAGGTACGG showed a PBM binding z-score of 0.557.

Sequence TCTATTAGTCGAAGGGCAACCGACGAGTCCGTTT registered a PBM binding z-score of 1.35.

For CGTCAAAGTACAACTAAGGTAACGTAAAGCACGC, the PBM binding z-score worked out at 0.523.

GCTCGGAGGACAAGGTCAGAGATTTGTCCGTAGA: the PBM binding z-score is 0.17.

ATCTCTAGGAAACAAGTTCAGTGAAAGAGAGGAC showed a PBM binding z-score of 2.27.

For CCGACTGGGGCAGAACGGTTACCATACCATCCGG, the PBM binding z-score is -0.33.

In turn, GCTCGGAGGACAAGGTCAGAGCATTGTCCGTAGA returned a PBM binding z-score of 0.838.

In the case of GCAACGAGGGCAAGTTGATAGCAGAGTTTGATGG, the PBM binding z-score is 1.66.

As for TCTATTAGTTGATTAGGCCAACCGAAACAGCGGA, the PBM binding z-score came out at 0.253.

As for TCATATAGGTAGACAGGTGAAAGTCCGTAAGTTA, the PBM binding z-score turned out to be 0.286.

Sequence TCTCGGAGGACACGAAGGTCAGAACTTTCCAGAG returned a PBM binding z-score of 1.45.

As to TCCGACAGGTGAAGGTAACTCAGGTACGCAGTCG, the PBM binding z-score worked out at 0.0508.

As for GCTTGTAGATCATGGTTAAGAAAGACTAAGCTAA, the PBM binding z-score was -0.385.

As to CCGACTGGGGCAGGGTTACCATAACGCACAGCCA, the PBM binding z-score is -0.615.

In the case of GCTTGTAGATCAAGGGTAAGAAAGACTAAGCTAA, the PBM binding z-score was -0.486.

The sequence TTACCAAGGTGAGCTGAGGTCGTTGAACCAACTC returned a PBM binding z-score of 2.01.

In turn, CTACCAAGGTGAACAAGGGCGTTGATTACTATTC showed a PBM binding z-score of 0.903.

In turn, TATAGTTGGTCAAAGGTCACACACTCGAAATGCG displayed a PBM binding z-score of 2.12.

CAAACTAGGTTAAAGGTCAAAGTCGAGCCAACCA came in with a PBM binding z-score of 2.96.

Take AGAACGAGGGCACGCTGAGTTCATAGCAGAGTAG: the PBM binding z-score amounted to 7.01.
